Values joined by “and” are separate entries in the source; they are usually repeats but may differ in a detail not shown here. Equal values may be shown once. Screen size: about 18,000 compounds; about 1,200 (6.7%) were called active. Inconclusive results (about 16%) are left out. The entries come from a sample that favours actives as a whole. Where a call stands in place of a potency, no number is given. Unmarked numbers belong to inactive results. The call rests on the fitted dose curve; tested in HEK293 cells.
Assay: qHTS for Inhibitors of binding or entry into cells for Marburg Virus
Conditions: Marburg virus pseudotype entry/binding inhibition, cell-based; series mostly up to 49.2 µM
Potency means the concentration at half of the fitted maximal effect.

SMILES | activity change, negative = inhibition | Potency
O=C(Nc1cccc(C(=O)N2CCCC2)c1)c1ccccc1 | inactive | 
CC[C@H]1CN2CCc3cc(OC)c(OC)cc3[C@@H]2C[C@@H]1C[C@H]1NCCc2cc(OC)c(OC)cc21 |  | 0.398 µM (active)
CCOCCOC(=O)C(C)Oc1ccc(Oc2ncc(C(F)(F)F)cc2Cl)cc1 (centres undefined) | inactive | 
CCCCN1CC(COCc2ccccc2)OCCS1(=O)=O (centres undefined) | inactive | 
Cc1ccc(NC(=O)O[C@@H]2C(=O)c3cc(Br)ccc3O[C@H]2c2ccc3c(c2)OCO3)cc1Br | inactive | 
CC[C@@]12C=C(/C=C/c3ccccc3)[C@](CC)(C1)[C@H](c1ccccc1)CC2=O | inactive | 
C[C@H]1Cc2c(COc3ccccc3)nc3c(c2CO1)CN(C(=O)Nc1cccc(C#N)c1)CC3 | 2.49% [at 8.59 µM] and 20.7% [at 8.59 µM] | 
CCN1C(=NCc2cc(OC)c(OC)c(OC)c2)NC(c2cccc(C(F)(F)F)c2)C(C(=O)OC)=C1C (centres undefined) | 12.8% [at 8.59 µM] | 
C=CCCN(Cc1ccccc1)S(=O)(=O)c1ccccc1Br | inactive | 
COc1ccc([C@H]2C[C@@H](n3cc(COC(=O)c4ccccc4)nn3)[C@H](O)CN2C(=O)c2cccs2)cc1 | inactive | 
O=S1(=O)CC(N2CCC(Cc3ccccc3)CC2)CN1Cc1ccccc1 (centres undefined) | inactive | 
COCCN1C(=O)N[C@@H](c2ccccc2)C(C(=O)OC)=C1C | inactive | 
CCOC(=O)CN1C(=O)NC(CCc2ccccc2)C(C(C)=O)=C1C (centres undefined) | 3.64% [at 8.59 µM] | 
CC[C@H](C)[C@H](NC(=O)[C@@H](N)CCC(=O)O)C(=O)N[C@@H](CC(C)C)C(=O)N[C@@H](CC(=O)O)C(=O)N[C@H](C(=O)N1CCC[C@H]1C(=O)N[C@@H](CO)C(=O)N[C@H](C(=O)O)[C@@H](C)O)C(C)C | inactive | 
CC1C(=O)N(Cc2cn(Cc3ccco3)nn2)CCS(=O)(=O)N1Cc1ccc(-c2cccc(CO)c2)cc1 (centres undefined) | inactive | 
Cc1cccc(CN2CCN(C3CN(Cc4cn(Cc5ccccc5F)nn4)S(=O)(=O)C3)CC2)c1 (centres undefined) | inactive | 
CCCCCCCC/C=C\CCCCCCCC(=O)NCC(=O)O | inactive | 
CCC(=O)C[C@@H](NC(=O)OC)c1ccccc1 | -1.71% [at 8.59 µM] | 
COC(=O)C(C(=O)OC)C1c2ccccc2C=C(C2CC2)N1C(=O)OC (centres undefined) | inactive | 
CCOC(=O)CCN1C(=O)[C@@H]2[C@H]3[C@H](O)[C@H](O)CC(=NOCC(C)C)[C@@H]3CC[C@H]2C1=O | -10.9% [at 8.59 µM] | 
C=CCOC(=O)C(=C)C | inactive | 
CC(C)(CO)CNC(=O)c1ccc2[nH]c(O)c(N=Nc3ccc(S(N)(=O)=O)cc3)c2c1 | inactive | 
C[C@H](CO)NS(=O)(=O)c1ccc(Br)cc1F | inactive | 
COCOCCn1cc(CN2CCS(=O)(=O)N(Cc3ccc(-c4cccc(N(C)C)c4)cc3)C(CC(C)C)C2=O)nn1 (centres undefined) | inactive | 
COc1ccc([C@@H](NC(=O)C(F)(F)F)C2CCCC=C2c2ccccc2)cc1OC (some centres undefined) | 2.89% [at 8.59 µM] | 

SMILES | activity change, negative = inhibition | Potency
C[C@H]1CCC[C@@]2(C)CCCC[C@]12O | inactive | 
O=S1(=O)CC(N2CCN(CCO)CC2)CN1C1CCCC1 (centres undefined) | inactive | 
CC(=O)N1CCN(Cc2cc(=O)oc3cc(C)ccc23)CC1 | inactive | 
CC1=C(/C=C/C(C)=C/C=C/C(C)=C/C=C/C=C(C)/C=C/C=C(C)/C=C/C(=O)[C@]2(C)C[C@@H](O)CC2(C)C)C(C)(C)C[C@H](O)C1 | inactive | 
COc1ccc2nccc(C(=O)O)c2c1 | 2.51% [at 17.8 µM] | 
CC(Nc1oc(-c2ccccc2)nc1-c1ccccc1)c1ccccc1 (centres undefined) | inactive | 
N#Cc1c(Cl)c(Cl)c(Cl)c(C#N)c1Cl |  | 1.12 µM (active)
O=C(c1ccc(F)cc1)C1CCN(CCCCc2ccccc2)CC1 |  | 15.8 µM (active)
COC(=O)CC=C[C@@H](C)[C@H](NC(=O)OCC(Cl)(Cl)Cl)c1ccc2ccccc2c1 | -17.9% [at 8.59 µM] | 
CCOC(=O)Cn1c(=O)sc2cccc(Cl)c21 | inactive | 
NNc1nnc(Cc2ccncc2)c2ccccc12 |  | 11.2 µM (active)
C=CCN(Cc1ccc([N+](=O)[O-])cc1)S(=O)(=O)C=C | inactive | 
N#Cc1ccc2c(c1)C[C@]1(CCCCN3C(=O)c4ccccc4C3=O)OC3=C(C(=O)OC4(CCCCC4)C3)[C@H]2O1 | 9.87% [at 8.59 µM] | 
O=c1c(CN2CCOc3ccc(CN4CCC(Oc5cccnc5)CC4)cc3C2)coc2ccccc12 |  | 11.2 µM (active)
COC(=O)C1(C(C)=O)CC2=CC[C@H]3C(=O)N(c4ccccc4)C(=O)[C@H]3[C@@H]2Cc2ccccc2[C@@H]1C[N+](=O)[O-] (some centres undefined) | inactive | 
CC(C)C(NS(=O)(=O)c1ccc(-c2ccc(Br)cc2)cc1)C(=O)O (centres undefined) | inactive | 
COc1cccc([C@H](O)Cn2cc(-c3ccc(CON=C(C)C)cc3)nn2)c1 | 7.92% [at 8.59 µM] | 
CC[N+](C)(CC)CCC[n+]1c(-c2ccccc2)c2cc(N)ccc2c2ccc(N)cc21 |  | 7.08 µM (active) and 2.82 µM (active)
Cc1ccc(S(=O)(=O)N2CCC(=O)N([C@H](COCc3ccccc3)Cc3ccccc3)CC2)cc1 | inactive | 
COC(=O)Nc1nc2ccc(Oc3ccc(NC(=O)Nc4cccc(Cl)c4)cc3)cc2[nH]1 |  | 4.99 µM (active)
CC(C)=CCCC(C)=CCN1C(=O)[C@]2(O[C@H](C)CC3=CCCC32)c2c(Br)cccc21 (some centres undefined) | 10.2% [at 8.59 µM] | 
COc1ccc2c(c1)CO[C@H]([C@H](O)CBr)[C@H]2C=Cc1ccccc1 | -15.4% [at 8.59 µM] | 
COC(=O)Nc1nc2ccc(Sc3ccccc3)cc2[nH]1 | -40.1% [at 17.8 µM] | 
CCCCN1CC(CO)Oc2cccc(F)c2S1(=O)=O (centres undefined) | inactive | 
